This assay concerns HepG2. Description: GSK_TCMDC: Percent inhibition of human HepG2 cell line. Test compounds present at 10uM. Format: functional.
A word on the Inhibition: it is the relative decrease from the control value, in per cent. Lower therefore signals a weak effect. For `CCn1c(C)c(C)c2cc(C(=O)Nc3ccon3)ccc21`, the Inhibition was found to be 3%.
With `Cc1cc(Nc2ccc(C)c(Cl)c2)n2nc(C(F)(F)F)nc2n1` the figure was 2%; with `COc1cc2nc(N3CCC(CNC(=O)c4ccc(-c5ccc(C(=O)N(C)C)cc5OCCN(C)C)cc4)CC3)nc(N)c2cc1OC`, 0%.
The compound `O=C(Nc1ccc(Br)cc1)Nc1ccc(Cn2ncc(N3CCCNCC3)c(Cl)c2=O)cc1.O=C(O)C(F)(F)F` displayed an Inhibition of 0%.
Turning to `CCOC(=O)CCCOc1c(OC)cc(Cc2cnc(N)nc2N)cc1OC`, the Inhibition came out at 10%.
`COc1cc(C(=O)Nc2ccc3nc(N4CCN(C)CC4)cc(C)c3c2)cc(OC)c1OC` showed an Inhibition of 18%.
`Clc1cccc(CNc2nc(NCCc3c[nH]cn3)nc(NC3CCCCC3)n2)c1` displayed an Inhibition of 17%.
Compound `Cc1cc2cc(-c3ccc(CN)cc3)ccc2nc1N` returned an Inhibition of 18%.
With `O=C(CSc1nc2ccc([N+](=O)[O-])cc2s1)Nc1ccccc1-c1ccccc1` the figure was 0%; with `CC(C)c1ccc(CN2CCC(CNC(=O)c3cc(-c4cccc(Cl)c4)cs3)C2)cc1.O=C(O)C(F)(F)F` (centres undefined), 42%.
The compound `CC(C)(C)c1ccc2[nH]c(-c3ccc(/C=C/C(=O)NC4CCN(Cc5ccccc5)CC4)cc3)nc2c1` gave an Inhibition of 45%.
In turn, `COc1ccc2nccc([C@@H](O)CN3CCC(NCc4nc5c(cc4Cl)OCC(=O)N5)C(F)C3)c2c1.Cl` (some centres undefined) yielded an Inhibition of 4%.
Turning to `COc1ccc2ncc(F)c(CCN3CC(O)C(CNCc4ccc5ccccc5c4)C3)c2n1.Cl` (centres undefined), the Inhibition was found to be 57%.
In the case of `CC(C)NCc1ccc(-c2ccc(NS(=O)(=O)c3cccc4cccnc34)cc2)cc1.O=C(O)C(F)(F)F`, the Inhibition stood at 27%.
